# This is one part of the list. Records with an inconclusive call do not appear. The source made the active and inactive calls. Calls follow the shape of the dose curve; as a rule, active = well fitted inhibition curve with a large enough effect; inconclusive = small, poorly fitted or top-dose-only effect, or another doubt; inactive = no such curve, though single readings can be large or run the other way.
# Assay: Cell Viability - CRE-beta lactamase CHO cell - 40 hr assay
# Settings: CRE-bla CHO viability, ATP luminescence; max response: hits give low values
# Source text: NIH Chemical Genomics Center [NCGC] NIH Molecular Libraries Screening Centers Network [MLSCN] National Institutes of Environmental Health Sciences [NIEHS] National Toxicology Program [NTP] MLSCN Grant: 1X01MH079867-01 Assay Provider: Marshall W. Nirenberg, U.S. National Heart, Lung and Blood Institute NCGC Assay Overview: We have developed a 1536-well cell-based assay for quantitative high throughput screening (qHTS) against a number of cell lines to determine in vitro cytotoxicity of small molecules. This particular assay uses CRE-bla CHO cell line from Invitrogen.
# NCGC Assay Protocol Summary: The CellTiter-Glo luminescent cell viability assay (Promega) is a homogeneous method to measure the number of viable cells in culture. The end point readout of this assay is based on quantitation of intracellular ATP, an indicator of metabolic activity, using the luciferase reaction. Luciferase catalyzes the oxidation of beetle Luciferin to oxyluciferin and light in the presence of ATP. The luminescent signal is proportional to amount of ATP present. Using the CellTiter-Glo luminescent cell viability assay, the amount of cellular ATP was measured in the CRE-bla CHO cell line with complete culture medium following compound treatment for 40 hours. The assay was performed in opaque white Kalypsys 1536-well plates. In the screen, tamoxifen was used as positive control. The selected compounds were measured for their ability to cause acute toxicity in the cell line, as reflected by a decrease in intracellular ATP levels, in a concentration-dependent manner. Data were normalized to the controls for basal activity (DMSO only) and 100% inhibition (100 uM tamoxifen). AC50 values were determined from concentration-response data modeled with the standard Hill equation. NCGC Assay Protocol Summary 1. Reagent; 5 uL; 2000 CHO cells/well 2. Time; overnight; 37 °C incubation 3. Compounds; 23 nL; 5.9 nM to 46 uM 4. Controls; 23 nL; Tamoxifen 4.5 nM to 92 uM 5. Time; 40 hr; 37 °C incubation 6. Reagent; 5 uL; CellTiter Glo reagent 7. Time; 20 min; Room Temperature 8. Detection; Luminescence; Viewlux plate reader Keywords: cell viability, cytotoxicity, CHO cell line, luminescence, MLSMR, MLSCN, NIH Roadmap, qHTS, NCGC
Compound,max response,Potency
Cc1nc(SCC(=O)Nc2cc(C)on2)c2c3c(sc2n1)CCCC3,-15.8% (inactive),
CCc1nc(Nc2ccc3nccnc3c2)c2oc3ccccc3c2n1,-16.6% (inactive),
CC1CCc2sc3nc(N4CCN(CCO)CC4)n4ncnc4c3c2C1 (stereo not given),-25.1% (inactive),
COc1ccc(CCNC(=O)CSc2nc(C)nc3c2oc2ccccc23)cc1OC,-16.6% (inactive),
Cc1nn(-c2ccccc2)c2sc(C(=O)N(Cc3ccco3)C(C)C(=O)NC(C)(C)C)cc12 (stereo not given),,12.6 µM (active)
